This is part of a sample that, as a whole, favours compounds with a hit. Of some 79,000 tested, about 15% had one in any assay. Values without a mark were called inactive. The source made the active and inactive calls. Cut-off read from the data, not from the text of the source: active = growth inhibition above about 70%; inactive = the rest.

The values below come from PubChem BioAssay (NCI).

The assay in a line: NCI Yeast Anticancer Drug Screen. Data for the rad18 strain (AID 177). The conditions noted are these: S. cerevisiae rad18 mutant growth inhibition, stronger effect = higher value. As to the method:
Growth inhibition of yeast strains with defined genetic alterations is measured as a screen for potential anti-cancer activity. Selected strains with alterations in DNA damage repair or cell cycle control were exposed to compounds and growth inhibition was measured relative to vehicle treated controls. The strain used in this assay is rad18

Take `CN(C)CCNC(=Cc1ccc2ccccc2[n+]1C)NCCN(C)C`: the growth inhibition (at 1.2 µM) was -2%; the growth inhibition (at 3.7 µM) is -4%; the growth inhibition (at 11.0 µM) was 0%; the growth inhibition (at 33.0 µM) is -2%; the growth inhibition (at 100.0 µM) was -1%.
As for `CC(=O)/C(=C\c1ccc(Cl)c(Cl)c1)C(=O)C(C)CN(C)C` (stereo not given), the growth inhibition reads like this: (at 1.2 µM) 26%; (at 3.7 µM) 30%; (at 11.0 µM) 55%; (at 33.0 µM) 82% (active); (at 100.0 µM) 93% (active).
The matching figures for `Cc1ccc(S(=O)(=O)N/N=C/C(Br)=C(/Br)C(=O)O)cc1`: 24%, 36%, 64%, 95% (active) and 86% (active).
With `c1ccc(-c2cc(C3CO3)c3ccccc3n2)cc1` (stereo not given), the growth inhibition was 2% (at 1.2 µM); 11% (at 3.7 µM); 53% (at 11.0 µM); 89% (active) (at 33.0 µM); 97% (active) (at 100.0 µM).
On to `Cn1c(-c2ccc(/C=N\N3CCN(/N=C/c4ccc(-c5c[n+]6ccsc6n5C)cc4)CC3)cc2)c[n+]2ccsc12`, for which the growth inhibition (at 1.2 µM) was 19%; the growth inhibition (at 3.7 µM) is 34%; the growth inhibition (at 11.0 µM) was 24%; the growth inhibition (at 33.0 µM) is 62%; the growth inhibition (at 100.0 µM) was 89% (active).
The matching figures for `Cc1nc2sc3c(c2c(=O)o1)CCCC3`: -3%, -3%, -4%, -15% and 1%.
The like results for `CCN(CC)CCC(=O)Nc1ccc2sc3ccccc3c(=O)c2n1` were, in that order, -5%, -4%, -1%, -1% and 9%.
The like results for `CC1(C)CC(=O)C(/C=N/c2nc(-c3ccc(Br)cc3)cs2)=C(O)C1` were, in that order, 2%, 5%, 37%, 96% (active) and 97% (active).
